# Reference: PubChem BioAssay (EPA / NIEHS)
# Inconclusive results are not listed. The source made the active and inactive calls. The calls were made as follows: active = hit-call score of the fitted dose curve at least 0.9, where 1 is the maximum; inconclusive = response in the unintended direction; inactive = score below 0.9.
# Target: human Retinoic Acid Receptor beta (RARb), RARB (gene 5915) (UniProt P10826)
# Assay: ATG_RARb_TRANS: Attagene TRANS-FACTORIAL HepG2 Assay for human Retinoic Acid Receptor beta (AID 2283004)
# Description: ATG_TRANS is a cell-based, multiplexed-readout assay that uses HepG2, a human liver cell line, with measurements taken at 24 hours after chemical dosing in a 24-well plate.ATG_RARb_TRANS is one of 30 assay component(s) measured or calculated from the ATG_TRANS assay. It is designed to make measurements of mRNA induction, a form of inducible reporter, as detected with fluorescence intensity signals by Reverse transcription polymerase chain reaction (RT-PCR) and Capillary electrophoresis technology.Data from the assay component ATG_RARb_TRANS was analyzed into 1 assay endpoint. This assay endpoint, ATG_RARb_TRANS, was analyzed in the positive analysis fitting direction relative to DMSO as the negative control and baseline of activity. Using a type of inducible reporter, measures of mRNA for gain-of-signal activity can be used to understand the reporter gene at the transcription factor-level as they relate to the gene RARB. Furthermore, this assay endpoint can be referred to as a primary readout, because this assay has produced multiple assay endpoints where this one serves a reporter gene function. To generalize the intended target to other relatable targets, this assay endpoint is annotated to the nuclear receptor intended target family, where the subfamily is non-steroidal.
# Human liver HepG2 cells are transiently transfected with multiple reporter transcription units (MRTUs) in 6-well plates using FuGene 6 reagent (Roche; 3 ml FuGene/1 mg DNA). The MRTU constructs are regulated by a cis-regulating element (promoter). […] A major difference between the CIS and TRANS system is that in CIS activities of endogenous TFs are measured, whereas the TRANS assay evaluates changes in activities of exogenous, chimeric NR-Gal4 proteins. […] At the end of 24 hour incubation, total RNA was isolated using TriZol reagent (Invitrogen). The isolated RNA is then reverse-transcribed using oligo(dT) primer and Mo-MLV reverse transcriptase (Invitrogen) with DNAse I (Ambion) treatment for 30 min. The one-tenth of the produced cDNA was amplified by PCR using Taq DNA polymerase (Invitrogen) and two reporter sequence-specific primers. The PCR products were fluorescently labeled by primer extension with 6-arboxyfluorescein (6-FAM) 5'-labeled reporter sequence-specific primer (2 min at 95 C, 20 s at 68 C and 10 min at 72 C) and these products were digested with 5U of HpaI (New England Biolabs) for 2h at 37 C. The fragments were purified using Qiaquick PCR columns (Qiagen), analyzed on an ABI 3130xL genetic analyzer (Applied Biosystems) with peak positions identified by using a set of X-rhodamine (ROX)-labeled MapMarker1000 molecular weight standards (BioVentures). The raw capillary electrophoresis data was processed using Attagraph software (Attagene).
# Chain of human Retinoic Acid Receptor beta (RARb), RARB (gene 5915) (P10826 whole entry, looked up): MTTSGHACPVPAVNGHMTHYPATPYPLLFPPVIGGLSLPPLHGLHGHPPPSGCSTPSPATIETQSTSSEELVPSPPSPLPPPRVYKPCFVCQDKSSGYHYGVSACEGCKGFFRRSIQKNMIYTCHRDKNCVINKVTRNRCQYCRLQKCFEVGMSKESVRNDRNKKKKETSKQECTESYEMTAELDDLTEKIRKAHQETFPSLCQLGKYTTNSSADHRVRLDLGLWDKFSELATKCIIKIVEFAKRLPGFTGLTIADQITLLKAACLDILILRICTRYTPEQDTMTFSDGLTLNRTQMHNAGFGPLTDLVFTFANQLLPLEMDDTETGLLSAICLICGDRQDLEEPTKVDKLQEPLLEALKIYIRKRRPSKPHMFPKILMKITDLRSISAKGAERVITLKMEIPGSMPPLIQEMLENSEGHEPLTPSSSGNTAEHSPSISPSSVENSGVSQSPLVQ
row,SMILES,outcome
1,CCCCCCCCCCCCCC[N+](C)(C)C,inactive
2,Oc1cccc(O)c1,inactive
3,Cc1cc(CCN2CCN(c3nsc4ccccc34)CC2)cc2c1NC(=O)CC2(C)C,inactive
4,CC[C@H](C)[C@@H](C(=O)O)n1sc2ccccc2c1=O,inactive
5,CC(C)(C)c1ccc(O)c(C(C)(C)C)c1,inactive
6,N#C[C@@H]1CC(F)(F)CN1C(=O)CNC1CC2CCC(C1)N2c1ncccn1 (stereo partly drawn),inactive
7,CC1=C(/C=C/C(C)=C/C=C/C(C)=C/C(=O)O)C(C)(C)CCC1,inactive
8,Oc1cc2ccccc2c2ccccc12,inactive
9,O=C(O)c1ccccc1C(c1ccc(O)cc1)c1ccc(O)cc1,inactive
10,CC(O)CO (stereo not drawn),inactive
11,OCCC(F)(F)C(F)(F)C(F)(F)C(F)(F)C(F)(F)C(F)(F)F,inactive
12,NC(=O)N1C(=O)C(C(=O)c2cc(Cl)cs2)c2cc(F)c(Cl)cc21 (stereo not drawn),inactive
14,OC1CCC(C2CCCCC2)CC1 (stereo not drawn),inactive
15,O=C(OCCOCCOC(=O)c1ccccc1)c1ccccc1,inactive
16,CCc1nn(C2CCCCC2)c2cc(C3(C#N)CCC(C(=O)O)CC3)ccc12 (stereo not drawn),inactive
17,CC(O)C(=O)O (stereo not drawn),inactive

row,SMILES,outcome
1,C#C[C@]1(O)CC[C@H]2[C@@H]3CCC4=CC(=O)CC[C@@H]4[C@H]3CC[C@@]21C,inactive
2,CN(C)C=O,inactive
3,CC(C)(C)c1cccc(C(C)(C)C)c1O,inactive
4,COc1cc(CCC(=O)CC(=O)CCc2ccc(O)c(OC)c2)ccc1O,inactive
5,O=C(/C=C/c1ccc(O)cc1)CC(=O)/C=C/c1ccc(O)cc1,inactive
6,CCCOC(=O)c1ccc(O)cc1,inactive
7,CCC(=C(c1ccc(O)cc1)c1ccc(OCCN(C)C)cc1)c1ccccc1,inactive
8,CC(=O)NC1(c2cccc(F)c2)CCN(CC[C@@]2(c3ccc(Cl)c(Cl)c3)CN(c3ccccc3)C(=O)CO2)CC1,inactive
9,NC(=O)N(O)[C@@H]1C=C[C@H](Oc2cccc(Oc3ccc(F)cc3)c2)C1,inactive
10,Nc1cccc2c(N)cccc12,inactive
11,CCCCC(CC)COC(=O)CCCCC(=O)OCC(CC)CCCC (stereo not drawn),inactive
12,COc1ccc([N+](=O)[O-])cc1N,inactive
13,Cc1cc(C)c(O)c(C)c1,inactive
14,CCC(C)(C)C1CCC(O)CC1 (stereo not drawn),inactive
15,CC(=O)CC(C)(C)O,inactive
16,CCCCCCCCCCCCc1ccccc1S(=O)(=O)O,inactive
